Values without a mark were called inactive. Inconclusive results are not listed. Entries that show only a call come without a potency. Active and inactive are the calls of the source. Unless noted, calls come from the whole dose curve; as a rule, active = well fitted curve in the direction sought with a large enough effect; inconclusive = small, poorly fitted or top-dose-only effect, or another doubt; inactive = no such curve, though single readings can be large; an effect the other way counts as inactive or inconclusive.
Assays:
[1] = qHTS assay for measurement of the activity of small molecule inhibitors on Zika virus induced Caspase-3 activity in human iPSC derived neural progenitor cells (hNPCs) (AID 1224857); note: nearly all actives have a fitted effect of over 65% in size
Procedure, shortened: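 Quantitative HTS format: human iPSC neural progenitors, 1 h compound pretreatment, ZIKV 2 FFU/cell for 6 h at 37 C. Percent inhibition derived from luminescent caspase-3/7 signal between uninfected and infected controls.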

[2] = qHTS assay for measurement of the activity of small molecule inhibitors on Zika virus induced Caspase-3 activity in human astrocytoma cells (AID 1224859)
Procedure, shortened: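 Readout is luminescence from Caspase-Glo 3/7 added after a 6 h ZIKV infection (2 FFU/cell) of compound-pretreated (1 h) SNB-19 cells; data expressed as % inhibition versus uninfected and infected wells.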

[3] = qHTS assay to identify small molecule inhibitors of chordoma cells - UCH-1 (AID 1259355); note: nearly all actives have a fitted effect of over 55% in size
Procedure, shortened: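 Cells (800/well) were seeded and left overnight at 37 C, 5% CO2, then treated with drugs at 15 concentrations plus a combination mix of auranofin, camptothecin, doxorubicin, rubitecan and topotecan. Viability after 48hr was read by CellTiter-Glo luminescence.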

[4] = qHTS assay to identify small molecule inhibitors of chordoma cells - UCH-2 (AID 1259356); note: series mostly up to about 46 µM
[5] = P-glycoprotein substrates identified in KB-8-5-11 adenocarcinoma cell line, qHTS therapeutic library screen (AID 1346987); note: nearly all actives have a fitted effect of over 65% in size; note: potency is the fitted concentration of half-maximal effect
Procedure, shortened: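 P-gp-mediated resistance screen: KB-8-5-11 cells treated 72 h with compounds in dose-response. CellTiter-Glo viability.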

[6] = Natriuretic polypeptide receptor (hNpr1) antagonism - Pilot counterscreen GloSensor control cell line (AID 1347045; calls by dose curve; note: series mostly up to about 38 µM)
Procedure, shortened: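 This counterscreen uses HEK293 cells expressing the GIP/pGS-40F cGMP biosensor. Compound-treated cells are challenged with 50 uM sodium nitroprusside, and the luciferase signal is compared before and after stimulation.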

[7] = molecular target: Atrial natriuretic peptide receptor 1 (Homo sapiens) (UniProt P16066); test: Natriuretic polypeptide receptor (hNpr1) antagonism - Pilot screen (AID 1347049; calls by dose curve;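 note: agonist-evoked cGMP luminescence read 20 min after hNppA addition; series mostly up to about 58 µM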)
Sequence of Atrial natriuretic peptide receptor 1 (Homo sapiens) (P16066 whole entry, looked up): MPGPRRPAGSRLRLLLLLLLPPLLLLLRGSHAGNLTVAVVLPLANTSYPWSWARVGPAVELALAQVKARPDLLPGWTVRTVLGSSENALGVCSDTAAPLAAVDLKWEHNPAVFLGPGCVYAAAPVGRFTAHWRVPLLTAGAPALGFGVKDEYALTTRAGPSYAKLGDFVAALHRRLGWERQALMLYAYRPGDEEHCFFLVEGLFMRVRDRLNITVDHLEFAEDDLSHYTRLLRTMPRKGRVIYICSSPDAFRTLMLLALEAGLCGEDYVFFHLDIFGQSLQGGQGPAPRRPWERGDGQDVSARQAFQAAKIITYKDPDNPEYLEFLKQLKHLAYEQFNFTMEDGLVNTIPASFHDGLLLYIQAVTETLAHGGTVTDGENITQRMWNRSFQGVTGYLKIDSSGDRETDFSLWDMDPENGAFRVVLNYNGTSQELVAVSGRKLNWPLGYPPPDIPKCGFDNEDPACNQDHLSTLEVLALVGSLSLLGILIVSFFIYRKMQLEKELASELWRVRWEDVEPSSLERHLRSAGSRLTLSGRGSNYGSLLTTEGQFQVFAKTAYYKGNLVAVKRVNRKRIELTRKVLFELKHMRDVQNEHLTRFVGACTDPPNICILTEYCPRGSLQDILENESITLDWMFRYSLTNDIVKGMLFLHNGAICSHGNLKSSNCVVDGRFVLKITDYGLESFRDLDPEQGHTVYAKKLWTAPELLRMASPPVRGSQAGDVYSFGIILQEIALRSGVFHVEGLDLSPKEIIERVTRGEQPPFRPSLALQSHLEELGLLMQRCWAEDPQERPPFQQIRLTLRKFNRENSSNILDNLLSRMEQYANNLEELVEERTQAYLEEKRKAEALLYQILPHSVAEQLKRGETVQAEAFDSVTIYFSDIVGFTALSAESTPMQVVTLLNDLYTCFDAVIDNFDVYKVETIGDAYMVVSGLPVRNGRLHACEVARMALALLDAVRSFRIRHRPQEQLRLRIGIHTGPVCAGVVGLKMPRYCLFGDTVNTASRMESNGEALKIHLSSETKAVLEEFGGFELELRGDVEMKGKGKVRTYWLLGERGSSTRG
Procedure, shortened: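 HEK293 cells expressing hNpr1 and GloSensor cGMP luciferase, 1500/well, loaded with 2% GloSensor reagent 2 h, compound 30 min at room temperature; luminescence read before and 20 min after 0.1 nM hNppA stimulation.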

[8] = molecular target: Atrial natriuretic peptide receptor 2 (Homo sapiens) (UniProt P20594); test: Natriuretic polypeptide receptor (hNpr2) antagonism - Pilot subtype selectivity assay (AID 1347050; calls by dose curve; note: potency is the fitted concentration of half-maximal effect)
Sequence of Atrial natriuretic peptide receptor 2 (Homo sapiens) (P20594 whole entry, looked up): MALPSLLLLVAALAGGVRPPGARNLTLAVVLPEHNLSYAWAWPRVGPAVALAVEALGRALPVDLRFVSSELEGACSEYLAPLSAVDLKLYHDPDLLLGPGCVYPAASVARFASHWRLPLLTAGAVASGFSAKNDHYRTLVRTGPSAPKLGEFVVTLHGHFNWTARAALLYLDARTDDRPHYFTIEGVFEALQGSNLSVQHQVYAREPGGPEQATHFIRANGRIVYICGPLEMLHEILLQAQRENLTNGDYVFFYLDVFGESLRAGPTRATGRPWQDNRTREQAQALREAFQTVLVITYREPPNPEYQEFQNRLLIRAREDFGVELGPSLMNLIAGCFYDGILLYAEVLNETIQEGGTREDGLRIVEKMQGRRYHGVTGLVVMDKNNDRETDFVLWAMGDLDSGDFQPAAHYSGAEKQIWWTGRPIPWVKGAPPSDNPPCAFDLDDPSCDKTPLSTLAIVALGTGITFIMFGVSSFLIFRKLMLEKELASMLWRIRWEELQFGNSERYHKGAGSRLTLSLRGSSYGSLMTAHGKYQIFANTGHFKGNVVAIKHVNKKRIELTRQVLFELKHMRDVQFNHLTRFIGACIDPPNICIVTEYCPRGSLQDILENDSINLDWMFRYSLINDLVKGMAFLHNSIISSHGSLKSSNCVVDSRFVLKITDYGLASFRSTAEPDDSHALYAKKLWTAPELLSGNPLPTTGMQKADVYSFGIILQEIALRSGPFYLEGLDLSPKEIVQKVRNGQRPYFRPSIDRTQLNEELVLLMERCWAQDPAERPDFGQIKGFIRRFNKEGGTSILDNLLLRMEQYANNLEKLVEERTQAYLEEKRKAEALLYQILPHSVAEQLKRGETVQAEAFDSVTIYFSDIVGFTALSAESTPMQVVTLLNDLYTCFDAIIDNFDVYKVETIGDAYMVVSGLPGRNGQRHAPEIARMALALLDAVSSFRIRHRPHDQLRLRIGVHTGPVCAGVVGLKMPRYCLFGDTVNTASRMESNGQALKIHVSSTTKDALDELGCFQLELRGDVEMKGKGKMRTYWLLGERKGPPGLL
Procedure, shortened: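 HEK293 cells expressing hNpr2 and a GloSensor cGMP luciferase sensor, 1500/well, preloaded 2 h with 2% GloSensor reagent, compound 30 min, then 1 nM hNppC for 20 min. Antagonism from luminescence after versus baseline pre-read; LOPAC in 1:5 titrations.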

[9] = NS1 protein of Zika virus - qHTS assay to identify small molecule inhibitors in human HEK 293 cells (AID 1347053); note: series mostly up to about 46 µM; nearly all actives have a fitted effect of over 55% in size
Procedure, shortened: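 HEK 293; 20 h pre-culture, 37 C/5% CO2; cpd 1 h pre-infection; ZIKV MR766, MOI = 0.5, 24 h, 37 C; TR-FRET NS1 readout (two anti-NS1 Abs); norm. to no-virus vs infected.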

[10] = molecular target: T1, Tyrosine-protein phosphatase non-receptor type substrate 1 (Homo sapiens) + Leukocyte surface antigen CD47 (Homo sapiens) (UniProt P78324+Q08722); test: CD47-SIRPalpha protein protein interaction - LANCE assay qHTS validation (AID 1347057; active = well fitted curve in the direction sought with a large enough effect in the signal ratio, with a control signal flat, not every such curve was filed as active; the % refers to the signal ratio; note: series mostly up to about 38 µM)
T1 sequence (P78324 whole entry, looked up): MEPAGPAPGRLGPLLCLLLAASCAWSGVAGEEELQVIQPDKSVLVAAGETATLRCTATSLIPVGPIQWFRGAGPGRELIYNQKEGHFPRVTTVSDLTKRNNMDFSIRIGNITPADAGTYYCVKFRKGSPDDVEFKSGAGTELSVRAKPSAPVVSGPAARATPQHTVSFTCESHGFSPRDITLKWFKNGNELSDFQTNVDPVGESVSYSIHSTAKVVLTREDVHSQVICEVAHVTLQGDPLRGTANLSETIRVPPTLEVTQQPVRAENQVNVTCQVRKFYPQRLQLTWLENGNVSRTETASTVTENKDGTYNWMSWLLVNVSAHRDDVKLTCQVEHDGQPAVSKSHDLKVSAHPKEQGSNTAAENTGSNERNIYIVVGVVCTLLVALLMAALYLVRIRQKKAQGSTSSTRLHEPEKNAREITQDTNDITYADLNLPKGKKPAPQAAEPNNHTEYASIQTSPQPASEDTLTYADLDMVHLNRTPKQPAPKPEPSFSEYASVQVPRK
T1 sequence (Q08722 whole entry, looked up): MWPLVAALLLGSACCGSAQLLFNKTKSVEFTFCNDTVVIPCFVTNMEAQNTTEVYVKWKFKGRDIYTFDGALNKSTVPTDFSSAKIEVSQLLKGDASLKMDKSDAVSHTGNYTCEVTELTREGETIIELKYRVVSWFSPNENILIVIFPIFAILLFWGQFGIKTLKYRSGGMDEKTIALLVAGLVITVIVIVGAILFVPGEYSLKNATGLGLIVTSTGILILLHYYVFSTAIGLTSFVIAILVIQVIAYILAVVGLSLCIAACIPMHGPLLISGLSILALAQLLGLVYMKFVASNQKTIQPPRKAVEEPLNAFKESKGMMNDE
Procedure, shortened: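 First, His-tagged CD47 and Eu-labelled anti-His antibody met the compound for 30 min; next, site-specifically biotinylated SIRPalpha was added for 30 min; finally streptavidin-APC was added before reading the TR-FRET ratio.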

[11] = molecular target: T1, Tyrosine-protein phosphatase non-receptor type substrate 1 (Homo sapiens) + Leukocyte surface antigen CD47 (Homo sapiens); test: CD47-SIRPalpha protein protein interaction - HTRF assay qHTS validation (AID 1347058; active = well fitted curve in the direction sought with a large enough effect in the signal ratio, not every such curve was filed as active; the % refers to the signal ratio;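 note: recombinant soluble extracellular CD47 with His tag and biotinylated SIRPalpha domains; series mostly up to about 38 µM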)
Procedure, shortened: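 TR-FRET read (Ch1/Ch2 ratio) of soluble extracellular CD47 and Avi-biotinylated SIRPalpha domains in PBS pH 7.4 with 0.05% IGEPAL; 7-point compound titration. Sequential 30 min room-temperature steps; non-biotinylated SIRPalpha as control inhibitor.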

[12] = molecular target: T1, Tyrosine-protein phosphatase non-receptor type substrate 1 (Homo sapiens) + Leukocyte surface antigen CD47 (Homo sapiens); test: CD47-SIRPalpha protein protein interaction - Alpha assay qHTS validation (AID 1347059);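 note: bead proximity luminescence from CD47 binding SIRPalpha after compound preincubation with SIRPalpha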
Procedure, shortened: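 Biotinylated Avi-tagged SIRPalpha (25 nM) preincubated 30 min with compound, then His-tagged CD47 (12.5 nM) added 30 min; AlphaScreen with Ni-NTA acceptor and streptavidin donor beads. PBS pH 7.4, 0.05% IGEPAL, room temperature; 7-point titrations.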

[13] = molecular target: Parathyroid hormone/parathyroid hormone-related peptide receptor (Homo sapiens) (UniProt Q03431); test: qHTS for PTHR1 Agonists: Optimization Screen against the NCGC LOPAC library (AID 1347079);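 note: GloSensor cAMP luminescence in HEK-293 GP2 cells expressing human PTHR1 with IBMX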
Sequence of Parathyroid hormone/parathyroid hormone-related peptide receptor (Homo sapiens) (Q03431 whole entry, looked up): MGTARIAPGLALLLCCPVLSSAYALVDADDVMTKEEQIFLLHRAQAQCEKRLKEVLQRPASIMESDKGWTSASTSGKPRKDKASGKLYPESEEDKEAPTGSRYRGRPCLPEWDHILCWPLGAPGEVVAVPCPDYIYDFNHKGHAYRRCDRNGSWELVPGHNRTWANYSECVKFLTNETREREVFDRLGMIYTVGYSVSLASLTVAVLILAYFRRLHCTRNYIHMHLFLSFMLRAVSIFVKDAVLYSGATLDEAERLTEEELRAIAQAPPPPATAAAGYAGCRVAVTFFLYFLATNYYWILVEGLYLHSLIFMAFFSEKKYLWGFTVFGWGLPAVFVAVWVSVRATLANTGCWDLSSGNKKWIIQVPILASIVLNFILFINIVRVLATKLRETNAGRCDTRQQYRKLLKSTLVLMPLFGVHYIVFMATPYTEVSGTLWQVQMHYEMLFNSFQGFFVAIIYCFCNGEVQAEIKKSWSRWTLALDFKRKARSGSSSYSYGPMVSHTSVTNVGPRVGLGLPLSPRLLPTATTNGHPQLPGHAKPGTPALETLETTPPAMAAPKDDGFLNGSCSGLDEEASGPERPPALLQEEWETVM
Procedure, shortened: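 Compounds were tested across a qHTS titration. PTHR1-expressing GP2 cells report cAMP rises via GloSensor luminescence after 1 hr compound exposure at 37C with IBMX present.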

[14] = qHTS of pediatric cancer cell lines to identify multiple opportunities for drug repurposing: Primary screen for TC32 cells (AID 1347089); note: nearly all actives have a fitted effect of over 60% in size
Procedure, shortened: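 Luminescent ATP read-out (CellTiter-Glo) of metabolically active TC32 cells after 48 h exposure. Concentration-response curves came from 11-point (MIPE, 0.78 nM–46 µM) or 8-point (NPC, 0.59 nM–46 µM) primary titrations; follow-up used 11 points.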

[15] = qHTS of pediatric cancer cell lines to identify multiple opportunities for drug repurposing: Primary screen for DAOY cells (AID 1347090); note: series mostly up to about 46 µM; nearly all actives have a fitted effect of over 55% in size
Procedure, shortened: (§1)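 Viability measured as metabolically active cells via CellTiter-Glo luminescence following 48 hours of compound exposure, 11-point dilutions in confirmatory testing. 500-1,000 cells/well plated 5 hours before dosing; controls were DMSO and 2.3 µM bortezomib.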

[16] = qHTS of pediatric cancer cell lines to identify multiple opportunities for drug repurposing: Primary screen for SJ-GBM2 cells (AID 1347091)
Procedure, shortened: as §1

[17] = P-glycoprotein substrates identified in KB-3-1 adenocarcinoma cell line, qHTS therapeutic library screen (AID 1346986); conditions: outcome: dose series up to 44.5 µM; note: nearly all actives have a fitted effect of over 60% in size
Procedure, shortened: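 Compounds were tested in dose-response against KB-3-1 and KB-8-5-11 cells at 37 degree C for 72 h, and viability was measured by luminescence. AC50 values came from curve fitting with class-based activity calls.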

Structure (SMILES) | outcome [1] | outcome [2] | Potency [3] | Potency [4] | Potency [5] | Potency [6] | Potency [7] | Potency [8] | outcome [9] | outcome [10] | outcome [11] | Potency [12] | outcome [13] | Potency [14] | Potency [15] | Potency [16] | activity change, negative = cytotoxic [14] | activity change, negative = cytotoxic [15] | activity change, negative = cytotoxic [16] | outcome [17]
FC(F)(F)c1ccccc1-n1ccnc1 | inactive | inactive | inactive | inactive | inactive | inactive | inactive | inactive | inactive | inactive | inactive | inactive | inactive | inactive | inactive | inactive | – | – | – | –
CN(C)CCOC(=O)COc1ccc(Cl)cc1 | inactive | inactive | inactive | inactive | inactive | inactive | inactive | inactive | inactive | inactive | inactive | inactive | inactive | inactive | inactive | inactive | – | – | – | –
CC(=O)OC(C)C[N+](C)(C)C (centres undefined) | inactive | inactive | inactive | inactive | inactive | inactive | inactive | inactive | inactive | inactive | inactive | inactive | inactive | – | inactive | inactive | – | – | – | –
O=C(O)CP(=O)(O)O | inactive | inactive | inactive | inactive | inactive | inactive | inactive | inactive | inactive | inactive | inactive | inactive | – | inactive | inactive | inactive | – | – | – | –
CCn1cc(C(=O)O)c(=O)c2cc3c(cc21)OCO3 | inactive | inactive | inactive | inactive | inactive | – | inactive | inactive | inactive | inactive | inactive | inactive | – | inactive | inactive | inactive | – | – | – | –
CC(=O)[C@@]1(O)CC[C@H]2[C@@H]3CCC4=CC(=O)CC[C@]4(C)[C@H]3CC[C@@]21C | inactive | inactive | inactive | inactive | inactive | inactive | inactive | inactive | inactive | inactive | inactive | inactive | inactive | inactive | inactive | inactive | – | – | – | –
NC(Cc1ccc(Cl)cc1)C(=O)O (centres undefined) | inactive | inactive | inactive | inactive | inactive | inactive | inactive | inactive | inactive | inactive | inactive | inactive | inactive | – | – | – | 11.6% [at 0.594 µM] | 15.2% [at 0.597 µM] | 16.4% [at 0.597 µM] | –
CC(C(=O)O)c1ccc(CC2CCCC2=O)cc1 (centres undefined) | inactive | inactive | inactive | inactive | inactive | inactive | inactive | inactive | inactive | inactive | inactive | inactive | – | inactive | inactive | inactive | – | – | – | –
NCCCNCCSP(=O)(O)O | inactive | inactive | inactive | inactive | inactive | inactive | inactive | inactive | inactive | inactive | inactive | inactive | inactive | – | – | – | 10.8% [at 9.17 µM] | 0.0744% [at 9.22 µM] | 14.1% [at 9.22 µM] | –
CCCC(C(=O)OCCN(CC)CC)(c1ccccc1)c1ccccc1 | inactive | inactive | inactive | inactive | 13 µM (active) | inactive | inactive | 10.4 µM (active) | inactive | inactive | inactive | inactive | inactive | inactive | – | – | – | – | – | –
CCN1CCc2nc(N)oc2CC1 | inactive | inactive | inactive | inactive | inactive | – | inactive | inactive | inactive | inactive | – | inactive | inactive | inactive | inactive | inactive | – | – | – | –
Cc1ccc(=O)n(-c2ccccc2)c1 | inactive | inactive | inactive | inactive | inactive | inactive | inactive | inactive | inactive | inactive | inactive | inactive | inactive | inactive | inactive | inactive | – | – | – | –
CCCN(CCC)C(=O)C(CCC(=O)O)NC(=O)c1ccccc1 (centres undefined) | inactive | inactive | inactive | inactive | inactive | inactive | inactive | inactive | inactive | inactive | inactive | inactive | inactive | inactive | inactive | inactive | – | – | – | –
Cc1cc(C)c(/C=C2\C(=O)Nc3ccccc32)[nH]1 | inactive | inactive | inactive | inactive | – | inactive | inactive | inactive | inactive | inactive | – | inactive | inactive | inactive | inactive | inactive | – | – | – | inactive
CCn1ccnc1CC1COc2ccccc2O1 (centres undefined) | inactive | inactive | inactive | inactive | inactive | – | inactive | inactive | inactive | inactive | inactive | inactive | inactive | inactive | inactive | inactive | – | – | – | –
